Screens as filed in PubChem BioAssay.
Compounds with a hit are over-represented: about 22% of the library has one in this group of screens.
CYP2C9 inhib: inhibitors of human CYP2C9 | P11712 | CYP2C9 Supersomes, luciferin-H conversion, luminescence | inhibition, % at 5 µM | 20% of 96,000 active | AID 777;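 active means blocking of liver enzyme CYP2C9 beyond about 50% at 5 µM, limit read from the data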
Target sequence (P11712 whole entry, looked up): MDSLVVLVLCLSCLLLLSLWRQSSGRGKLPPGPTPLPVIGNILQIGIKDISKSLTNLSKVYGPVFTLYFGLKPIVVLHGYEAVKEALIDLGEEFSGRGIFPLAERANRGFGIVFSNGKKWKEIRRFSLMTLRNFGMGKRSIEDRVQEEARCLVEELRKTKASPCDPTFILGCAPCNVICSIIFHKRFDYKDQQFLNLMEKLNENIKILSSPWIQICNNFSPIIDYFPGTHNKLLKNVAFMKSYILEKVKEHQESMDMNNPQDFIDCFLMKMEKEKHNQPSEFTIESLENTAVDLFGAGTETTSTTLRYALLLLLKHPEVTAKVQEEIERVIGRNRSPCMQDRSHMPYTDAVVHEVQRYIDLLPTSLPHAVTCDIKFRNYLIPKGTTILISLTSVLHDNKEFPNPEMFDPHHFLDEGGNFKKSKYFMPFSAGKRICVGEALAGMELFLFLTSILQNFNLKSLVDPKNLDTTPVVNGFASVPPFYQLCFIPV
Measles CPE: protection of cells from measles virus; Measles virus-infected cells, CPE protection, absorbance; protection (pct of control), % at 4 µM; 1.5% of 140,000 active; AID 841; in the data active means protection mostly above about 24%, no sharp cut-off; inactive means mostly below about 26%
CYP2C19 activ: activators of human cytochrome P450 2C19. recombinant CYP2C19, luciferin-H EGE luminescence; stronger effect = higher value; 0 = fully inhibited enzyme, 1 = untreated enzyme. 96,000 tested, under 10 active. AID 1025. activation factor at 5 µM. P33261;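 active means activation factor of at least 2 at 5 µM in the primary screen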
CYP2C9 act: increases human cytochrome P450 2C9 activity; P11712; recombinant CYP2C9, luciferin-H conversion, luminescence; stronger effect = higher value; factor 1 = untreated enzyme, 0 = blocked; activation factor at 5 µM; 1.4% of 96,000 active;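 active means activation factor of 2 or more for CYP2C9 at a 5 µM dose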
CYP2C19 inhib: human CYP2C19 inhibition; P33261; CYP2C19 Supersomes, luciferin-H EGE luminescence, 30 min; inhibition, % at 5 µM; 21% of 96,000 active; AID 778;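 active means CYP2C19 inhibition above a set limit at 5 µM in the primary screen, cut at about 50% in these data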
Each line names hits and unclear results; the compound was inactive in the other large screens.

O=C(CSc1ccc(-c2nc3ccccc3[nH]2)cn1)Nc1ccc(S(=O)(=O)N2CCCC2)cc1	none (no result: CYP2C9 inhib, CYP2C19 activ, CYP2C9 act, CYP2C19 inhib)
Cc1ccc(S(=O)(=O)N2CCSC2)cc1C	CYP2C9 act 2.3
CCCCCCCCCC(=O)N/N=C(\C)c1cccnc1	none (no result: CYP2C9 inhib, CYP2C19 activ, CYP2C9 act, CYP2C19 inhib)
COc1ccc(/C=N/N=C2\SC(CC(=O)O)C(=O)N2c2ccccc2)c(OC)c1 (stereo not drawn)	none (no result: CYP2C9 inhib, CYP2C19 activ, CYP2C9 act, CYP2C19 inhib)
CCn1c(CSc2nc3ccccc3s2)n[nH]c1=S	CYP2C19 inhib 73
CSc1cccc(NC(=O)CSc2nc3ccccc3o2)c1	CYP2C19 inhib 53
COc1ccccc1/C=C/C=N/NC(=O)CN1CCN(S(=O)(=O)c2ccc(C)cc2)CC1	none (no result: CYP2C9 inhib, CYP2C19 activ, CYP2C9 act, CYP2C19 inhib)
CC(NC(=O)c1cccc(Cn2cc([N+](=O)[O-])cn2)c1)c1ccc(C(C)(C)C)cc1 (stereo not drawn)	CYP2C9 inhib 81.1, CYP2C19 inhib 60.7
Cc1ccc(S(=O)(=O)N2C(=S)SCC2(C)C)cc1	CYP2C19 inhib 74
CCOC(=O)C1=C(C)OC(N)=C(C(=O)OCC)C1c1cccnc1 (stereo not drawn)	CYP2C9 inhib 96, CYP2C19 inhib 92
COCCNC(=O)C1CCC(Cn2c(=S)[nH]c3ccccc3c2=O)CC1 (stereo not drawn)	CYP2C9 inhib 60.7, CYP2C19 inhib 53.3
COc1ccc(N(CC(=O)N/N=C/c2cc3ccc(OC)cc3nc2Cl)S(=O)(=O)c2ccccc2)cc1	none (no result: CYP2C9 inhib, CYP2C19 activ, CYP2C9 act, CYP2C19 inhib)
CCNc1nc(C)nc2c1oc1ccccc12	none
O=C(CCCCn1c(=O)[nH]c2ccccc2c1=O)NCCc1c[nH]c2ccccc12	none (no result: CYP2C9 inhib, CYP2C19 activ, CYP2C9 act, CYP2C19 inhib)
COc1cc(S(=O)(=O)NC2CCCC2)ccc1F	CYP2C19 inhib 90
O=C(COc1ccccc1)N1CCN(c2ncnc3c2cnn3-c2ccccc2)CC1	CYP2C9 inhib 71, CYP2C19 inhib 80
CC(C)(C)C(=O)CSc1nc2ncc(Br)cc2[nH]1	CYP2C19 inhib 91
CCCC(=O)N(Cc1cc2cc(C)ccc2[nH]c1=O)c1ccccc1OC	none
Fc1ccc(Cn2c(SCc3ccc(F)c(F)c3)nnc2C(F)(F)F)cc1	CYP2C9 inhib 57, CYP2C19 inhib 67
S=C(NC1CCCCC1)N(CCc1nc2ccccc2[nH]1)C1CCCC1	none (no result: CYP2C9 inhib, CYP2C19 activ, CYP2C9 act, CYP2C19 inhib)
COc1ccc(CC(=O)N2CCCC(C)C2)cc1 (stereo not drawn)	none
CSc1nnnn1-c1cccc(O)c1	CYP2C9 act 2.4
Cc1ccc(S(=O)(=O)N2CCCC2)cc1S(=O)(=O)N1CCCC1	CYP2C19 inhib 52
COc1ccccc1C(=O)N1CCN(c2ccccn2)CC1	none
Cc1[nH]c2ccccc2c1CCC(N)=O	CYP2C9 act 3.1, CYP2C19 inhib 52.9
O=C(CN1CCN(c2ccc(F)cc2)CC1)OCc1ccccc1	none
CCN(c1nc(C)cc(OC)n1)S(=O)(=O)c1ccccc1	CYP2C19 inhib 76.0
CCN1CCN(C(c2cc3cc4c(cc3[nH]c2=O)OCO4)c2nnnn2C(C)(C)CC)CC1 (stereo not drawn)	none
CCCn1c(SCC(=O)Nc2c(CC)cccc2CC)nnc1C(C)C	CYP2C19 inhib 58
CC(=O)c1cccc(NC(=S)NC(=O)CC(C)C)c1	CYP2C9 inhib 56
O=C1c2ccccc2C(Nc2ccc(S(=O)(=O)N3CCCCCC3)cc2)N1Cc1ccco1 (stereo not drawn)	CYP2C9 inhib 97
CCCN1C(=O)CN(C2CCCCCC2)C(=O)C1c1ccc(C)cc1 (stereo not drawn)	none
O=C1CC(c2ccccc2)c2c(O)cc(O)cc2O1 (stereo not drawn)	CYP2C9 inhib 79, CYP2C19 inhib 63
CC(C)CC(=O)NCCNC(=O)c1cc(OCC(F)(F)F)ccc1OCC(F)(F)F	CYP2C9 inhib 87
O=C(COC(=O)c1cccnc1)c1ccc(Cl)cc1	CYP2C19 inhib 60
Cc1noc(C)c1S(=O)(=O)Nc1ccc(C(=O)NC2CCCCCC2)cc1	none
Cn1c(SCC(=O)N2CCCc3ccccc32)nnc1-c1cccs1	none
O=C(COc1ccc(Cl)cc1)N1CCN(c2ccc([N+](=O)[O-])c(N3CCCCC3)c2)CC1	CYP2C9 inhib 60.7, CYP2C19 inhib 98.3
Cc1cc(C(=O)COC(=O)c2ccc(O)cc2)c(C)n1CC1COc2ccccc2O1 (stereo not drawn)	none (no result: CYP2C9 inhib, CYP2C19 activ, CYP2C9 act, CYP2C19 inhib)
Cc1cccc(OCc2nnc(SCC(=O)N3CCN(c4ccccc4)CC3)o2)c1C	none (no result: CYP2C9 inhib, CYP2C19 activ, CYP2C9 act, CYP2C19 inhib)
CCOc1ccc(OCC)c(NC(=O)CN2CCN(c3cccc(C)c3)C(C)C2)c1 (stereo not drawn)	none
Cc1ccc(S(=O)(=O)NNC(=O)C2CCN(Cc3ccccc3)CC2)cc1	none (no result: CYP2C9 inhib, CYP2C19 activ, CYP2C9 act, CYP2C19 inhib)
Cc1cccc(C(=O)N2CCN(c3ncnc4c3cnn4-c3ccccc3)CC2)c1	none (no result: CYP2C9 inhib, CYP2C19 activ, CYP2C9 act, CYP2C19 inhib)
CCC1S/C(=C(\C#N)C(=O)NCc2ccco2)N(c2ccc(Br)cc2)C1=O (stereo not drawn)	CYP2C9 inhib 51
